From article PMC6602471

Biological target: RUNX1 (Homo sapiens, UniProt Q01196 1-453)
Assay: custom PBM; custom protein-binding microarray; buffer, salt, pH and temperature not stated; high values mean tight binding
Settings: dsDNA, one strand shown

Sequence of RUNX1 (Q01196 whole entry): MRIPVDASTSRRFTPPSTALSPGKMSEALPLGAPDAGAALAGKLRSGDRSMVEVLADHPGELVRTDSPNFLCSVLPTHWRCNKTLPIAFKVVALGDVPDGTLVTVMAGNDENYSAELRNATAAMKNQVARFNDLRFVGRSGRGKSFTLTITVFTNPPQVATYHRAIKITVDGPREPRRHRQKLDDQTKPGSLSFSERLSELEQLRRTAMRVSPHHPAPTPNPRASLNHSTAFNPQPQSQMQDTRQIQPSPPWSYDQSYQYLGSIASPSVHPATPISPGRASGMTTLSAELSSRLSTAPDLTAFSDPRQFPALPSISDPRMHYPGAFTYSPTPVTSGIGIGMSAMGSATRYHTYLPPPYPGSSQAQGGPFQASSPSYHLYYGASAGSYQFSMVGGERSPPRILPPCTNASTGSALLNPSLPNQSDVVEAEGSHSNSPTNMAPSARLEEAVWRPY

Sequence	binding signal
CGCGCACGCTGTGGTTGCGCACATACGCACACATACACATACACACATACACATACGCAC	11.2 log fluorescence intensity
GCGCACATTTCCCGTAAATCATACACGCACACATACACATACACACATACACATACGCAC	11 log fluorescence intensity
CGCGCACTCTGTGGGTGCGCACATACGCACACATACACATACACACATACACATACGCAC	10.9 log fluorescence intensity
GCATACGGCTGACGTCAGCCACATACGCACACATACACATACACACATACACATACGCAC	11 log fluorescence intensity
GCATACGGCTGACATCAGCCACATACGCACACATACACATACACACATACACATACGCAC	10.9 log fluorescence intensity
GCGCACATTTCCCGTAAAGCATACACGCACACATACACATACACACATACACATACGCAC	11 log fluorescence intensity
GCGCACATTTCCCGTAAACCATACACGCACACATACACATACACACATACACATACGCAC	11 log fluorescence intensity
GCGCACTTTTCCCGTAAATCATACACGCACACATACACATACACACATACACATACGCAC	11 log fluorescence intensity
GCATACGGCTGACGTCAGCTACATACGCACACATACACATACACACATACACATACGCAC	10.9 log fluorescence intensity
GCATACGGCTGTCGTCAGCCACATACGCACACATACACATACACACATACACATACGCAC	10.9 log fluorescence intensity
GCGCACATTTCCCGCAAATCATACACGCACACATACACATACACACATACACATACGCAC	11.1 log fluorescence intensity
GCGCACATTTCCCGTATATCATACACGCACACATACACATACACACATACACATACGCAC	11 log fluorescence intensity
GCATACGGCTGAGGTCAGCCACATACGCACACATACACATACACACATACACATACGCAC	10.9 log fluorescence intensity
CGCGCACTCTGTGGTCGCGCACATACGCACACATACACATACACACATACACATACGCAC	11.3 log fluorescence intensity
CGCGCACTCTGTGCTTGCGCACATACGCACACATACACATACACACATACACATACGCAC	10.9 log fluorescence intensity
GCATACGGCTCACGTCAGCCACATACGCACACATACACATACACACATACACATACGCAC	10.9 log fluorescence intensity

Sequence	binding signal
GCGCACATTTCACGTAAATCATACACGCACACATACACATACACACATACACATACGCAC	10.9 log fluorescence intensity
GCGCACCTTTCCCGTAAATCATACACGCACACATACACATACACACATACACATACGCAC	10.9 log fluorescence intensity
GCGCACATTTCCTGTAAATCATACACGCACACATACACATACACACATACACATACGCAC	10.9 log fluorescence intensity
GCGCACATTTCCCTTAAATCATACACGCACACATACACATACACACATACACATACGCAC	11 log fluorescence intensity
CGCGCAATCTGTGGTTGCGCACATACGCACACATACACATACACACATACACATACGCAC	11.1 log fluorescence intensity
GCGCACATTTCCAGTAAATCATACACGCACACATACACATACACACATACACATACGCAC	10.9 log fluorescence intensity
CGCGCACTCTGTGGTTGCCCACATACGCACACATACACATACACACATACACATACGCAC	11.3 log fluorescence intensity
GCATACGGCTGACGTCCGCCACATACGCACACATACACATACACACATACACATACGCAC	10.9 log fluorescence intensity
CGCGCACTCTGTGGTTACGCACATACGCACACATACACATACACACATACACATACGCAC	11.7 log fluorescence intensity
GCGCACATCTCCCGTAAATCATACACGCACACATACACATACACACATACACATACGCAC	10.9 log fluorescence intensity
CGCGCCCTCTGTGGTTGCGCACATACGCACACATACACATACACACATACACATACGCAC	11.5 log fluorescence intensity
CGCGCATTCTGTGGTTGCGCACATACGCACACATACACATACACACATACACATACGCAC	11.4 log fluorescence intensity
GCATACGGCTGACCTCAGCCACATACGCACACATACACATACACACATACACATACGCAC	11 log fluorescence intensity
GCATACGTCTGACGTCAGCCACATACGCACACATACACATACACACATACACATACGCAC	11 log fluorescence intensity
GCGCACATTACCCGTAAATCATACACGCACACATACACATACACACATACACATACGCAC	10.9 log fluorescence intensity
CGCGCACACTGTGGTTGCGCACATACGCACACATACACATACACACATACACATACGCAC	11.2 log fluorescence intensity
